From ChEMBL document CHEMBL3988442, “University of Dundee, Small-Polar-MMV Screening Library” (2021)
Screen size: about 69,000 compounds; about 420 (0.61%) showed an effect of 50% or more. Only a selection was taken, and strong results are over-represented in it overall.

These compounds were tested against T1, Histidine--tRNA ligase (Leishmania infantum) (UniProt A4I591) (assay: Leishmania infantum Histidine tRNA synthetase (LdHisRS)). Details: 30 µM.
T1 sequence (whole entry): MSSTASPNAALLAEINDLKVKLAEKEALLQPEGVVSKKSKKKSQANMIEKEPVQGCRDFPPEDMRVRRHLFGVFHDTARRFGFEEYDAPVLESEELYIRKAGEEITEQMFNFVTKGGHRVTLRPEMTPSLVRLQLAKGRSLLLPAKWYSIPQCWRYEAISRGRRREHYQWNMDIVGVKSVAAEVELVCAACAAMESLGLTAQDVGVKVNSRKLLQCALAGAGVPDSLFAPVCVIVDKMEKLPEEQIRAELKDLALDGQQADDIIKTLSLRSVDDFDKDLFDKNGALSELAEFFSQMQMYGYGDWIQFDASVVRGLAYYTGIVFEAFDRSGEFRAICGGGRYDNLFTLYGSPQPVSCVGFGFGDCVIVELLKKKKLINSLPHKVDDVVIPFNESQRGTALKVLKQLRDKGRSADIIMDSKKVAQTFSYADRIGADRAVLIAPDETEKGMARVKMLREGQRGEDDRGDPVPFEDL
Format: functional
Parameters: scale not given: in the data most compounds retested in dose-response had high values

Compound | Percent Effect
COc1cc(CN2C[C@@H]3CNC(=O)[C@H](C)[C@@H]3C2)cc(OC)c1 | 21.1%
O=C(Nc1cnccn1)[C@@H]1COC[C@H]2CN(C3CCC3)C[C@H]21 | 12.3%
CN1[C@@H](C(=O)NCC2CC2)C[C@@H]2CN(Cc3ccsc3)C[C@@H]21 | 11.9%
Cc1cccc(S(=O)(=O)N2C[C@H]3C[C@H](C(=O)NCC(C)C)[C@@H](C2)O3)c1 | 12%
FC1(F)CCN(c2ccccc2)CC12CCN(c1ncccn1)C2 (stereo unspecified) | 21.4%
Cc1cccnc1NC(=O)C1CSc2ncc(C)c(=O)n2C1 (stereo unspecified) | 20.5%
CN(CCCOc1ccccc1Cl)C(=O)CN1C(=O)CCNC1=O | 14.2%
COCCN1CCO[C@@H]2CN(Cc3sccc3C)C[C@@H]2C1 | 0.84%
Cc1nnc(NC(=O)CN2CCc3nn(C)c(=O)cc3C2)s1 | 9.62%
CCOc1ccc2[nH]c(=O)c(CN3CCCC3c3ccccn3)cc2c1 (stereo unspecified) | 53%
Cn1cc(Br)cc(NC(=O)CC2CCC2)c1=O | 103%
CN1CCN(c2cccc(NC(=O)NCc3csc(N(C)C)n3)c2)C1=O | 64.7%
Cc1ccccc1CC(C)(C)NC(=O)COc1cccc(C(N)=O)c1 | 22.1%
CCC1=N[C@@]2(CC[C@@H]3CN(S(C)(=O)=O)C[C@@H]32)C(=O)N1CC(C)C | 7.96%
Cn1nc2c(cc1=O)CN(Cc1coc(-c3ccc(F)cc3)n1)CC2 | 90.3%
CCC1CN(CC(=O)NCCN2CCCCCC2)c2ccccc2S1 (stereo unspecified) | 51.1%

Compound | Percent Effect
Cc1ccc(NC2CCN(C(=O)CCc3ccco3)CC2)nn1 | 27.7%
O=C(c1cncc(N2CCC3(CCNCC3)CC2)n1)N1CCCC1 | 18.4%
O=C(NC1CCC1)[C@@H]1CCO[C@@H]2CCN(CCc3ccccc3)C[C@H]21 | 15.4%
Cc1nnc([C@@H]2CCO[C@@H]3CCN(C(=O)Cc4ccccn4)C[C@@H]32)o1 | 15.8%
CCc1nc(CN2CCOC(CNc3cccnn3)C2)cs1 (stereo unspecified) | 24.6%
O=C(c1ccncc1)N1CC[C@@H]2[C@@H](CC1)OCCN2c1cccnc1 | 17.5%
COc1cccc(CN2CC(=O)N(c3ccccc3C)CC2C)c1OC (stereo unspecified) | 38.5%
CCSCCC(C)NC(=O)Nc1cccn(C)c1=O (stereo unspecified) | 29.5%
O=C(NCc1cccnc1)[C@H]1C[C@@H]2CCN(c3ccncn3)C[C@H]2O1 | 15.3%
COc1cc(F)c(NCc2nc3ccccc3n2C)cc1OC | 78.3%
Cc1nc([C@@H]2C[C@H]3CN(Cc4scnc4C)C[C@H]3O2)no1 | 17.1%
CCn1ncc(-c2cc(C(F)(F)F)nc(N3CCC(N)CC3)n2)c1C | 15.1%
CC(=O)N1CCN(C(=O)Cc2cnc(-c3c(Cl)cccc3Cl)s2)CC1 | -1.1%
CCCn1cc(NC(=O)c2ccc(S(C)(=O)=O)cc2)ccc1=O | 94.6%
c1cnn(CCCO[C@@H]2CN(C3CCOCC3)[C@@H]3CCCO[C@@H]32)c1 | 15.3%
